Measurements published in ChEMBL document CHEMBL3988442, “University of Dundee, Small-Polar-MMV Screening Library” (2021).

Each compound was assayed against T1, Aspartate--tRNA(Asp/Asn) ligase (Mycobacterium tuberculosis (strain ATCC 25618 / H37Rv)) (UniProt P9WFW3) (assay: Assay for Asp RNA synthetase-1 from Mycobacterium tuberculosis). Settings: 30 µM.
T1 sequence (whole entry): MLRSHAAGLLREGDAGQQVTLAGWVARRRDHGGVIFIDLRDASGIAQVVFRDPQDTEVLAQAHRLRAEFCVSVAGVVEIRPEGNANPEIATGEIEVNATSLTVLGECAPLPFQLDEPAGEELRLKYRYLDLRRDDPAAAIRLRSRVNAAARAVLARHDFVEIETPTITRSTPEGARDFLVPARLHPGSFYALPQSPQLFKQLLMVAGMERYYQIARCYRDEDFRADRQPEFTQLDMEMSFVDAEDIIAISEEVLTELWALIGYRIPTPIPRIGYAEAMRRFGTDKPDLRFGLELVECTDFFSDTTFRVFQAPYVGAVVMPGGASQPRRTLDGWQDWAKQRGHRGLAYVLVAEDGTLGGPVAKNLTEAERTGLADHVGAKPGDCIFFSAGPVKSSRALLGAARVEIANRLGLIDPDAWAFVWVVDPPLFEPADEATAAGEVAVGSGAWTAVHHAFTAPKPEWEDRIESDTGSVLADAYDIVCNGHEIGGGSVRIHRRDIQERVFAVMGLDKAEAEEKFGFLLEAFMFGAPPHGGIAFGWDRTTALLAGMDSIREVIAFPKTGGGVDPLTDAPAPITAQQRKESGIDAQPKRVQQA
Type: functional
Design: scale not given: in the data most compounds retested in dose-response had high values
Work on `Cc1cc(-c2cnn(CCNC(=O)c3cccnc3)c2C2CC2)on1` yielded a Percent Effect of 0.491%. `O=C(NCC1CC1)c1nc(COc2ccc3c(c2)OCO3)no1` was tested, and the Percent Effect was -5.11%. Compound `CCN(Cc1nc2c(cnn2C)c(=O)[nH]1)c1cccc(Cl)c1` has a Percent Effect of 0.461%. In the case of `O=C(N1CCCC1)N1CCC2(CCCN(CCOc3ccccc3)C2)C1` (stereo not given), the Percent Effect is reported as -0.364%. In the case of `CN(C)C(=O)NC1COC2(CCN(C(=O)Nc3ccccc3)CC2)C1` (stereo not given), the Percent Effect is reported as 7.1%. `Clc1ccccc1CN1CCc2nc(C3CCCCN3)ncc2C1` (stereo not given) showed a Percent Effect of 1.4%. In the case of `O=C(c1cccs1)N1CCC(Cn2nc(-c3ccco3)ccc2=O)CC1`, the Percent Effect is reported as -3.23%. `O=C(Cn1cc(C(=O)O)ccc1=O)Nc1ccc(F)cc1Cl` gave a Percent Effect of -8.57%. `O=C(O)CC1CN(Cc2ccccc2)CCO1` (stereo not given) gave a Percent Effect of -0.183%. `Cc1ccc(NC2CCN(C(=O)c3cnc(C)s3)CC2)nn1` was tested, and the Percent Effect was -1.51%. With `Cn1cccc1C(=O)NCc1cnc2n1CCN(C(=O)N1CCCC1)C2` the Percent Effect was -0.495%. `O=C1NCCN1C1CCCN(Cc2nnc(-c3ccc(F)cc3)o2)C1` (stereo not given) was tested, and the Percent Effect was -2.77%. `CC(=O)N1CCC(c2cncc(Oc3ccccc3)n2)CC1` was tested, and the Percent Effect was 0.485%. In the case of `Cc1ccc(-c2nc(CNCC3CN(C)CCO3)cs2)o1` (stereo not given), the Percent Effect is reported as 1.27%. With `O=C(N1CCCCC1)N1CCN(CC(O)c2ccc(F)cc2)CC1` (stereo not given) the Percent Effect was -2.17%. For `Cc1cccnc1CN1CCC(c2nnc(Cn3cccn3)n2C)CC1`, the Percent Effect was -1.2%. `CC(=O)N1CCCC1c1ccc(-c2c(C)noc2C)cn1` (stereo not given) was tested, and the Percent Effect was -1.44%. Work on `Cc1cc(CN(C)C(=O)NCc2cccc(N3CCCC3=O)c2)no1` yielded a Percent Effect of -2.4%. `N#Cc1ccccc1OCCN1CCn2c(nnc2C2CC2)C1` was tested, and the Percent Effect was -1.13%. For `Cc1nc(CN(C)C2CCN(CC(=O)N3CCOCC3)C2)no1` (stereo not given), the Percent Effect was 5.36%. `O=C(CCC1CC1)N1C[C@@H](CN2CCCC2)[C@@H](CO)C1` showed a Percent Effect of 0.505%. For `Cc1cc(NCc2cc3n(n2)CCCN(C(=O)N(C)C)C3)ncn1`, the Percent Effect was 0.54%. Work on `CCN(CC)C(=O)CCNC(=O)N1CCC(c2ccccc2)C1` (stereo not given) yielded a Percent Effect of -1.42%. For `COCCN1CCCC12CCN(C(=O)CC1CCCC1)CC2`, the Percent Effect was -1.62%. `COc1ccc(CNC(=O)c2nn(C)c3c2CS(=O)(=O)CC3)cc1OC` showed a Percent Effect of -8.6%. `CCOC(=O)N1CCN(C(=O)c2sc(-c3ccc(F)cc3)nc2C)CC1` gave a Percent Effect of -0.364%. Compound `CN(c1ccc(C(=O)NCCCN2CCOCC2)c(Cl)c1)S(C)(=O)=O` has a Percent Effect of -4.13%. `O=C([C@@H]1CCO[C@@H]2CCN(Cc3cccnc3)C[C@H]21)N1CCCCO1` was tested, and the Percent Effect was 6.53%. For `Cc1csc(C2CCCCN2C(=O)CN(C)Cc2ccccc2)n1` (stereo not given), the Percent Effect was -3.92%. Compound `CCc1cc(NC2CCN(S(C)(=O)=O)CC2)n2nc(C)c(C)c2n1` has a Percent Effect of 1.78%. With `O=C(CCc1cccs1)N1CCC(Nc2cccnn2)CC1` the Percent Effect was -2.47%. With `O=C(NCCNc1ncccn1)N1CCSCC1` the Percent Effect was -0.235%. Compound `COCC(=O)N1CCC2(CCN(Cc3ccccn3)CC2)CC1` has a Percent Effect of 6.21%. For `COCCNc1nc2c(c(NCc3ccncc3)n1)CCNCC2`, the Percent Effect was 2.58%. `CCn1cnnc1CNC(=O)N1CCN(c2cccs2)CC1` gave a Percent Effect of -5.34%. `CC1CN(CC(=O)Nc2nncs2)CCN1c1nccs1` (stereo not given) showed a Percent Effect of 4.78%. `O=S(=O)(NC1=NCN(CCc2cccs2)CN1)c1ccc(F)cc1` showed a Percent Effect of -0.523%. `Cc1nc(CN2CCO[C@@H]3CN(C(=O)NC(C)C)CC[C@@H]3C2)cs1` showed a Percent Effect of 3.49%. `Cn1cccc1C(=O)N1CCC2(CC1)CN(c1ccccn1)CCO2` showed a Percent Effect of 7.46%. For `CCN(CC)C1CCN(C(=O)NCc2nncn2CC)CC1`, the Percent Effect was -0.573%.
